Assay outcomes as filed in PubChem BioAssay.
This is a sample that favours compounds with a hit; in the whole collection about 9.4% have one here.
FLuc modulator = counter-screen for miR-21 project: firefly luciferase inhibitors or activators. P08659. purified FLuc, Km substrates, luminescence inhibition. Potency, µM (doses to about 57.5 µM), for the others: at the highest dose activity change, negative = inhibition, most hits filed as inhibitors. actives 6.9% (n = 360,000). AID 588342;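 also: plate controls were vehicle for no effect and reference inhibitor for full effect; nearly all actives have a fitted effect of over 55% in size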
Target sequence (P08659 whole entry, looked up): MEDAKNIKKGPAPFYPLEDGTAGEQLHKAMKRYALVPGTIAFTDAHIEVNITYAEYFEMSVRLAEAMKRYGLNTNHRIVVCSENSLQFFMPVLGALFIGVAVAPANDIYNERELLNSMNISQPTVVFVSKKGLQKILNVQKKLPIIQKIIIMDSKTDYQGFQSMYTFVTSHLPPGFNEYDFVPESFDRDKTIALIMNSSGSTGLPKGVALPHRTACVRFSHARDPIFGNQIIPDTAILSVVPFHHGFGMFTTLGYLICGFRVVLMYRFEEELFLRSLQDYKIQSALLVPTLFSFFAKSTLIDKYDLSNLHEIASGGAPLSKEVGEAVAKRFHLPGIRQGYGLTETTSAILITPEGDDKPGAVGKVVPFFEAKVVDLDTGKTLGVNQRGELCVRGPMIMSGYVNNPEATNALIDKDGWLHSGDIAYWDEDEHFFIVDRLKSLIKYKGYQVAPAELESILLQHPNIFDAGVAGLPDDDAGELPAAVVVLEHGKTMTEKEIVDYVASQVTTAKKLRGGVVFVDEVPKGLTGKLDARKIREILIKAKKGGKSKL
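Purified P. pyralis luciferase, 10 nM final, with Km-level 10 uM D-luciferin and 10 uM ATP in 50 mM Tris acetate pH 7.5, 10 mM Mg acetate, 0.01% Tween-20, 0.05% BSA; 6-point qHTS titration about 60 µM downward; luminescence read.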
SMN2 splice enh = SMN2 splice variant enhancement; AID 1458; HEK293 SMN2-luciferase splicing reporter, luminescence, 30-36 h; actives 2.8% (n = 210,000); Potency, µM (top dose mostly 46.1 µM), without a hit: at the highest dose activity change, positive = activation, actives largely listed as activators; also: % of control where 0% means no effect; nearly all actives have a fitted effect of over 55% in size
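HEK293 cells carry an SMN2 minigene-luciferase reporter in which exon 7 inclusion puts luciferase in frame. Cells were seeded at 2000 cells/well, attached for 10-12 hours, then exposed to compounds for 30-36 hours at 37C before ONE-Glo luminescence.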
ELG1 genotox = inducers of genotoxicity in HEK293T ELG1-luciferase cells; actives 1.3% (n = 330,000); HEK293T ELG1-luciferase reporter, luminescence, 16 h; Potency, µM (highest dose often 46 µM), without a hit: at the top dose activity change, positive = activation, most hits filed as activators; also: % of control where 0% means no effect; nearly all actives have a fitted effect of over 60% in size
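Step 1: seed 2,000 HEK293T ELG1-luciferase cells per well. Step 2: add compound or DMSO, incubate 16 hr at 37 °C. Step 3: ONE-Glo, 30 min at room temperature, read luminescence.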
ELG1 DNA repair = inhibitors of ELG1-dependent DNA repair in HEK293T cells. Potency, µM (highest dose often 46.1 µM), for the others: at the highest dose activity change, negative = inhibition, usual class: inhibitors. actives 2.3% (n = 330,000). HEK293T ELG1-luciferase reporter, luminescence, 16 h; DNA damage induced by 5-fluorouridine; also: % is scaled to controls: 0 for no effect and ±100 for the full control effect; nearly all actives have a fitted effect of over 55% in size
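Overnight (16 hr) co-exposure of 2,000 cells/well to 5-fluorouridine and compound at 37 °C preceded detection. Luciferase was quantified via ONE-Glo luminescence; loss of signal denotes inhibition.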
Rab9 prom act = Rab9 promoter activation | Huh7 Rab9 promoter-luciferase reporter, luminescence, 24 h | Potency, µM (highest dose often 9.22 µM), for inactives: at the top dose activation, negative = inhibition, most hits filed as activators | actives 2.8% (n = 320,000) | AID 485297; also: % of control where 0% means no effect; nearly all actives have a fitted effect of over 60% in size
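Stable Rab9-luc Huh7, 1500 cells/well, 2 h settle; cmpd in DMSO, 24 h, 37 °C/5% CO2; luciferase reagent 10 min RT; luminescence.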
NPC1 prom act = activates the NPC1 promoter. Huh7 NPC1 promoter luciferase reporter, 24 h. Potency, µM (titrated, usually from 9.22 µM), for the others: at the top dose activation, most hits filed as activators. actives 2.4% (n = 320,000). AID 485313; also: % of control where 0% means no effect; nearly all actives have a fitted effect of over 60% in size
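Stable NPC1-promoter luciferase Huh7 line; cpd (DMSO) 24 h, 37 °C, 5% CO2; Amplite luciferase reagent 10 min RT; luminescence readout. qHTS format.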
An asterisk follows results filed as active; u = inconclusive; x = not tested or not shown; [ ] = dose if it differs, or a comment. Calls follow the shape of the dose curve; as a rule, active = well fitted curve in the direction sought with a large enough effect; inconclusive = small, poorly fitted or top-dose-only effect, or another doubt; inactive = no such curve, though single readings can be large; an effect the other way counts as inactive or inconclusive. Potency is read from the fitted curve at half-maximal effect.

SMILES | FLuc modulator | SMN2 splice enh | ELG1 genotox | ELG1 DNA repair | Rab9 prom act | NPC1 prom act
Cc1ccc(C)c(-n2c(N)c(C#N)c3nc4ccccc4nc32)c1 | -3% | 0% | x | x | x | x
Cc1nc(-c2cc(-c3ccc(Cl)cc3)no2)cs1 | 1.2µM* | x | u | u | 0.56µM* | 1.1µM*
CCn1c(SCC(=O)N2CCN(c3ccccc3)CC2)nnc1-c1ccoc1C | 0% | -45% | -11% | 16µM* | 13% | -3%
CN(C(=O)c1cc2c(s1)-c1ccc(Cl)cc1SC2)c1cccc(C(F)(F)F)c1 | 3% | 5% | x | x | x | x
COC(=O)c1ccc2c(=O)n(CCCCCC(=O)N3CCN(c4cccc(C)c4C)CC3)c(=O)[nH]c2c1 | -4% | x | x | x | x | x
CCCSc1nc2sc3c(c2c(=O)n1-c1ccc(C)c(Cl)c1)CCN(C(C)=O)C3 | 1% | -10% | x | x | x | x
O=C(Nc1ccc(-c2ccc(N3CCCCC3)nn2)cc1)c1ccco1 | 4.8µM* | x | u | u | 2.8µM* | u
CCS(=O)(=O)c1ncc(Cl)c(C(=O)N(Cc2ccccc2)Cc2ccco2)n1 | -11% | 17% | x | x | x | x
COC(=O)CCC(=O)Nc1ccc(N=Nc2ccccc2)cc1 | 21µM* | u | u | u | u | 27%
CCCCCCCCCCCCC1CO1 (stereo not given) | x | 13% | x | x | x | x
Cc1ccc2oc(C(=O)N3CCCCCC3)c(C)c2c1 | 15µM* | x | 18µM* | u | x | 2.2µM*
COc1ccc(C2=NC3(CCCCCC3)N(CC(=O)Nc3cccc(Cl)c3)C2=O)cc1 | -7% | 0% | x | x | x | x
Fc1cc(Cl)c(OCc2noc(-c3ccsc3)n2)c(Cl)c1 | u | x | 7% | u | 3.2µM* | u
COc1ccc(C(=O)Nn2c(SCc3ccc([N+](=O)[O-])cc3)nc3ccccc3c2=O)cc1 | 12µM* | -8% | u | u | 4µM* | 2.5µM*
COCc1cc(=O)n2[nH]c(-c3ccccc3)cc2n1 | 19µM* | 11% | u | u | 22% | 16%
O=C(Cn1nc(Cc2cccnc2)c2ccccc2c1=O)Nc1ccc(F)c(Cl)c1 | -4% | -12% | x | x | x | x
CCOc1ccc(N(C)S(=O)(=O)c2ccc3c(c2)C(C)(C)C(=O)N3C)cc1 | -1% | x | x | x | x | x
CC(C)(C)NC(=O)N1CCN(c2nc(-c3ccccc3)ns2)CC1 | -55% | x | 14% | u | 3.5µM* | u
COc1ccc(F)cc1S(=O)(=O)NCC(c1ccco1)S(=O)(=O)c1ccc(F)cc1 (stereo not given) | -7% | x | x | x | x | x
COc1ccc(Br)cc1[C@H]1[C@@H]2C=CCC[C@@]2(C)C(=O)N1Cc1ccccc1 | 1% | x | -12% | u | -13% | 0%
CN(C)c1ccc(/C=N/N=C2/NC(=O)/C(=C/c3ccc([N+](=O)[O-])cc3)S2)cc1 | 0.11µM* | 28% | 5% | u | u | u
CN[C@@H]1NC(=O)c2ccccc2N1Cc1ccc(F)cc1 | x | -6%[9.22 µM] | x | x | x | x
CN(C)c1ccc(-c2nnc(SCC3CCCO3)n2C)cc1 (stereo not given) | u | x | u | u | 3.2µM* | u
O=C(/C=C/c1ccco1)Nc1cccnc1 | 19µM* | u | u | u | u | u
CCC(Cl)CC(Cl)C(Cl)C(Cl)C(Cl)C(C)Cl (stereo not given) | x | -8% | x | x | x | x
SMILES | FLuc modulator | SMN2 splice enh | ELG1 genotox | ELG1 DNA repair | Rab9 prom act | NPC1 prom act
Cc1ccc(Cn2c(SCc3ccc(C(=O)N4CCCCC4)cc3)nc3ccncc32)cc1 | u | -73% | x | x | x | x
CCn1c(=O)c2c(nc3n2CCN3c2ccc(OC)cc2)n(C)c1=O | 3% | x | x | x | x | x
O=C(Cn1c(SCC(=O)N2CCc3ccccc3C2)nc2ccccc21)NC1CCCC1 | 5% | 11µM* | -1% | -10% | 5% | 3%
O=C(c1cccc(F)c1)N1CCC(c2c[nH]c3ccccc23)(c2c[nH]c3ccccc23)CC1 | 6% | 0% | x | x | x | x
Cc1ccc(NC(=O)C(C)C(=O)Nc2ccc(C)cc2)cc1 | 0% | -14% | 0% | 15% | 0% | -3%
O=C(NCC1CCCO1)c1cc(-c2ccncc2)nc2ccc(S(=O)(=O)N3CCOCC3)cc12 (stereo not given) | 1% | 0% | 2% | -4% | -14% | -1%
CCCC(C)C(=O)Nc1nc(C)c(-c2csc(Nc3cc(OC)ccc3OC)n2)s1 (stereo not given) | -1% | -28% | -1% | 18µM* | -3% | -19%
O=C(COc1ccc2c(c1)OCO2)Nc1cccc(F)c1 | 9.5µM* | x | 13µM* | u | -1% | 14%
COc1ccccc1N1CCN(C(=S)Nc2ccc3nc(N4CCOCC4)cc(C)c3c2)CC1 | -15% | -5% | -12% | 18µM* | -6% | 5%
COc1cccc2[nH]c3ccccc3c(=O)c12 | 17µM* | x | 0% | 26% | 6% | 3%
Cc1c(/C=N/NC(=O)CNc2ccccc2)c2ccccn2c1C(=O)c1ccc(Cl)cc1 | 1% | x | -7% | 23µM* | 0% | -1%
COc1ccccc1CNC(=O)C1CCN(C2=NS(=O)(=O)C(c3ccc(C)c(C)c3)=C2C)CC1 | 3% | x | x | x | x | x
O=C(Nc1ccc(S(=O)(=O)N2CCCCC2c2cccnc2)cc1)c1ccccc1F (stereo not given) | 3% | -45% | -17% | u | -4% | 1%
CCn1c(CSCc2ccc(C)cc2)nnc1SCC(=O)N1CCN(c2ccccc2)CC1 | 2% | -53% | -20% | 18µM* | -2% | -1%
COc1ccc2c(CCNC(=O)/C=C/c3ccc(OC)c(OC)c3)c[nH]c2c1 | -6% | x | -7% | 23µM* | 0% | -11%
O=C(N/N=C/c1ccc(O)cc1)c1cc(C23CC4CC(CC(C4)C2)C3)[nH]n1 | 13µM* | x | 4% | -25% | 10% | -2%
COc1ccc(C(=O)Nc2nnc(S(=O)(=O)N3CCCCCC3)s2)cc1OC | u | x | 4% | -8% | -8% | 0%
N/C(=N\OC(=O)c1ccc(Cl)cc1Cl)c1cccnc1 | 1.2µM* | x | 2.6µM* | u | 1.6µM* | 1.4µM*
CCOc1ccccc1NC(=O)C1CCN(S(=O)(=O)c2c(C)noc2/C=C/c2ccc(C)cc2)CC1 | -1% | x | x | x | x | x
Cc1cc(/C=C2/C(=O)NN(c3ccccc3)C2=O)c(C)n1-c1cccc(O)c1 | 0.13µM* | -25% | u | u | 3.5µM* | 1.6µM*
COc1ccccc1CN1CCCC2(CCN(C(C)=O)CC2)C1 | x | -9% | x | x | x | x
O=C(/C=C/c1ccco1)Nc1nc(-c2ccccc2)cs1 | 4.8µM* | 11µM* | 13% | u | 2.5µM* | 2.8µM*
CCCCCCCCCCCCCCCCCCOC[C@H](COP(=O)([O-])OCC[N+](C)(C)C)OC(C)=O | x | -6% | x | x | x | x
CCc1ccc(C(=O)c2cn(Cc3ccccc3)c3cc(OC)c(OC)cc3c2=O)cc1 | -8% | -13% | x | x | x | x
COc1nc(C)ccc1-c1noc(-c2cccnc2)n1 | 24µM* | x | u | u | u | u
Cc1ccc(C(=O)NCCc2cccs2)cc1 | 0.85µM* | 0.5µM* | u | u | 0.1µM* | 0.32µM*
